High-throughput results (PubChem)
A selection: hits, their analogues and other compounds. The true share with any hit is near 19%.
HepG2 viability: qHTS for Inhibitors of TGF-b: Cytotox Counterscreen | HepG2 CAGA-GFP viability, ATP luminescence, 18 h | Potency, µM (doses to about 46.1 µM), inactives show at the top dose activity change, negative = cytotoxicity, most hits filed as cytotoxic | 410,000 tested, 0.76% active | AID 588856, 2011; further: potency means the concentration at half of the fitted maximal effect
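CellTiter-Glo luminescence gave cytotoxicity after 18 hours at 37 degrees C. The cells were HepG2 CAGA-GFP in 1% FBS DMEM, stimulated with 500 pg/mL TGF-beta after compound addition. %Activity was normalised to no-cell wells (complete cell-killing) and DMSO (no toxicity), and curves were fitted and classified.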
IL-1B inflam inh: qHTS for Inhibitors of Inflammasome Signaling: IL-1-beta AlphaLISA Primary Screen | THP-1 LPS/ATP IL-1B secretion, AlphaLISA, 16 h; hits give low values | activity change, % at 57.5 µM | 360,000 tested, 4.7% active | AID 743279, 2014; in the data active means activity change below about -50%; inconclusive means mostly about -30% to -49%; further: on the % scale 0 is the no-effect control and ±100 the full control effect
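THP-1 cells pretreated 1 hr with compounds (up to 57.5 uM final), then stimulated with LPS (250 ng/mL final) plus ATP (1.25 mM final); secreted IL-1B measured by AlphaLISA after 16 hr, decreased signal indicating inhibition.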
TDP1 cell CPT: qHTS for Inhibitors of human tyrosyl-DNA phosphodiesterase 1 (TDP1): qHTS in cells in presence of CPT; chicken DT40 Tdp1-/-;hTDP1 cells + 20 nM CPT, ATP luminescence, 48 h; Potency, µM (series often up to 46.2 µM), without a hit: top-dose activity change, negative = growth inhibition, most hits filed as inhibitors; 420,000 tested, 12% active; AID 686979, 2013; further: potency means the concentration at half of the fitted maximal effect; on the % scale 0 is the no-effect control and ±100 the full control effect; nearly all actives have a fitted effect of over 55% in size
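Chicken DT40 Tdp1-/- cells complemented with human TDP1, 400 cells/well, exposed to compounds plus 20 nM camptothecin for at least 48 h at 37 C; viability read as ATP content by CellTiter-Glo luminescence.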
TDP1 cell noCPT: qHTS for Inhibitors of human tyrosyl-DNA phosphodiesterase 1 (TDP1): qHTS in cells in absence of CPT; DT40 Tdp1-/- hTDP1 cells, no CPT, ATP luminescence, 48 h; Potency, µM (series often up to 46.2 µM), without a hit: at the top dose activity change, negative = growth inhibition, actives largely listed as inhibitors; 420,000 tested, 15% active; further: potency means the concentration at half of the fitted maximal effect; on the % scale 0 is the no-effect control and ±100 the full control effect; nearly all actives have a fitted effect of over 55% in size
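Seeded 400 DT40-hTDP1 cells/well (vehicle DMSO, no 20 nM CPT); pinned compounds; ≥48 hr at 37 °C; CellTiter-Glo luminescence as viability measure.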
TGFb inhibitor: qHTS for Inhibitors of TGF-b. HepG2 CAGA-GFP TGF-b/SMAD3 reporter, GFP fluorescence, 18 h; TGF-beta stimulated, 500 pg/mL final. Potency, µM (series often up to 46.1 µM), without a hit: at the top dose activity, negative = inhibition, hits mostly inhibitors. 410,000 tested, 1.2% active; further: potency means the concentration at half of the fitted maximal effect; on the % scale 0 is the no-effect control and ±100 the full control effect; nearly all actives have a fitted effect of over 65% in size
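Using HEPG2 CAGA-GFP reporter cells at 1000 cells/well, we pinned test compounds, stimulated with recombinant TGF-beta (500 pg/mL final) and measured total well GFP after 18 h.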
TDP1 block: qHTS Assay for Inhibitors of Tyrosyl-DNA Phosphodiesterase (TDP1) | 350,000 tested, 0.28% active | AID 485290, 2010 | Tyrosyl-DNA phosphodiesterase 1 (Homo sapiens), Q9NUW8 | Potency, µM (top dose mostly 130 µM), for inactives: at the highest dose activity change, negative = inhibition, most hits filed as inhibitors | recombinant TDP1, AlphaScreen DNA substrate cleavage; further: potency means the concentration at half of the fitted maximal effect; on the % scale 0 is the no-effect control and ±100 the full control effect; nearly all actives have a fitted effect of over 40% in size
Target sequence (Q9NUW8 whole entry, looked up): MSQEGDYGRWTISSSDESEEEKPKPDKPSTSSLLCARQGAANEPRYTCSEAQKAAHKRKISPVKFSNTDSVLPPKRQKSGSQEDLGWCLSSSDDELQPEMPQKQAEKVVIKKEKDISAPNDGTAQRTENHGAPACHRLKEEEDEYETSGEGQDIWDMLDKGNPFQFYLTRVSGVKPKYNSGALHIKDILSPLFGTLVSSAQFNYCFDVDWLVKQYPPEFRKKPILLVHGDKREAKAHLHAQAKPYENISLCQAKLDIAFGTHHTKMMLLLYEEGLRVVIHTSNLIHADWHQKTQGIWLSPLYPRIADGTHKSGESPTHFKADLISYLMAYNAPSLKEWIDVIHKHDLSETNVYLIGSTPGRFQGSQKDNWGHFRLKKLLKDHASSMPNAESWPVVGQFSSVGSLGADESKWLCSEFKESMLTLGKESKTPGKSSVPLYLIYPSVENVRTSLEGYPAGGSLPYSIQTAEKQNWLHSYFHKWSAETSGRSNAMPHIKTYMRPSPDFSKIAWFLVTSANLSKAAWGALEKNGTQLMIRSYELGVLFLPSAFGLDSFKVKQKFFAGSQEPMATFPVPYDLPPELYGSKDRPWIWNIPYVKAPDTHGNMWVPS
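Compounds were preincubated with Tdp1 (1 nM final) for 15 min at room temperature before substrate (15 nM final) started a 5 min reaction; beads (10 ug/ml final) were then added for 10 min before AlphaScreen detection.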
* marks the source's active call; other numbers are inactive results; ? = inconclusive; / = no result given; ! = not active in a repeat; [ ] = dose if it differs, or a comment. Unless noted, the call rests on the fitted dose curve; in most records, active means well fitted curve in the direction sought with a large enough effect; inconclusive means small, poorly fitted or top-dose-only effect, or another doubt; inactive means no such curve, though single readings can be large; an effect the other way counts as inactive or inconclusive.

SMILES	HepG2 viability	IL-1B inflam inh	TDP1 cell CPT	TDP1 cell noCPT	TGFb inhibitor	TDP1 block
CN1C[C@@H](CO)C=C2c3cccc4[nH]cc(c34)CC21 (stereo partly drawn)	-6%	/	10%	-24%	-7%	10%
CCc1ccc(-n2nc(C)c3c2NC(=O)CSC3c2ccc(OC)cc2OC)cc1 (stereo not drawn)	-16%	/	18µM*	23µM*	-16%	-6%
CC(=O)[C@@]1(O)CC[C@H]2[C@@H]3C[C@H](C)C4=CC(=O)CC[C@]4(C)[C@H]3CC[C@@]21C	-65%	?	?	29µM*	-12%	6%
CCOC(=O)[C@]12Cc3cc(C)ccc3[C@H]1N(C(C)C)C(=O)c1ccccc12	/	-113*	10µM*	6.5µM*	/	/
CCCCn1c(CN2CCN(c3ccc(F)cc3)CC2)nc2c1c(=O)n(C)c(=O)n2C	-2%	47	1.6µM*	1.6µM*	-1%	5%
Cc1ccc(/C=C2\C(=O)NC(=S)N(c3ccc(F)cc3)C2=O)o1	1%	3	7.3µM*	15µM*	3%	/
NC(=O)[C@H](Cc1ccccc1)NC(=O)[C@H](Cc1c[nH]c2ccccc12)NC(=O)[C@@H]1CCCN1C(=O)[C@@H](N)Cc1ccc(O)cc1	/	/	/	/	/	1%
CCOc1cc(/C=C2/C(=O)NC(=O)N(c3ccc(CC)cc3)C2=O)ccc1OC(=O)c1cccs1	13%	3	-7%	29µM*	1%	2%
CCCCCCCC(=O)Cl	/	/	/	/	/	9%
COc1cccc(CNCCc2c[nH]c3ccccc23)c1	-8%	-78*	?	?	0%	/
Cc1cc(=O)oc2c1c(C)nn2-c1nn[nH]n1	-8%	23	21µM*	?	9%	-14%
O=C(CSc1ncnc2c1nnn2-c1ccc(F)cc1)NCC1CCCO1 (stereo not drawn)	23%	?	15µM*	21µM*	11%	-1%
CN1C2CC(=O)CC1C(O)C2 (stereo not drawn)	/	/	/	/	/	7%
O=C(Nc1ccc(OC(F)(F)F)cc1)c1cccn(Cc2ccccc2Cl)c1=O	-16%	/	1%	-1%	7%	2%
OC(Cc1ccccc1)(c1ccccc1)C1CN2CCC1CC2 (stereo not drawn)	-37%	-14	15µM*	16µM*	8%	4%
CC(C)CCCC(C)C1CCC2C3C(=O)C=C4CC(O)CC[C@@]4(C)C3CC[C@@]12C (stereo partly drawn)	/	/	-14%	-28%	/	12%[56.1 µM]
Cc1noc(C)c1CC(=O)N1CCCC(N2CCN(c3ccccc3F)CC2)C1 (stereo not drawn)	-8%	-4	-11%	-14%	0%	/
COc1cccc(N2CCN(C(=O)Cn3c(=O)oc4ccccc43)CC2)c1	-24%	24	4%	-4%	-2%	/
O=C(NCCc1ccccc1)c1ccc2nccnc2c1	3%	8	?	-23%	14%	-3%
Cc1ccc(Cl)cc1NC(=O)Cn1c(=O)oc2cc(S(=O)(=O)N3CCCC3)ccc21	-38%	/	23µM*	9.2µM*	/	5%
c1cc2c(cc1NC1=NCCO1)CCCC2	-5%	0	18µM*	?	?	/
O=C(c1cccs1)N1CCC(C(=O)O)(c2ccccc2)CC1	4%	29	-17%	-13%	-6%	/
COC(=O)[C@@H](Cc1ccccc1)N(Cc1ccccc1)S(=O)(=O)N(Cc1ccccc1)[C@H](Cc1ccccc1)C(=O)OC	-17%	6	23µM*	10µM*!	?	3%
O=C(C1CCN(S(=O)(=O)c2ccc(Br)s2)CC1)N1CCN(c2cccc(C(F)(F)F)c2)CC1	-6%	/	23µM*	6.5µM*	-1%	2%
